# Measured values as given in ChEMBL document CHEMBL4513146, “CO-ADD screening of Karazin Kharkiv National University (Ukraine) compounds”.
# Measured potencies and affinities stand elsewhere.
# Columns and labels:
# Klebsiella pneumoniae = conditions: Concentration 32 ug.mL-1;; ASSAY_TEST Inhibition of Bacterial Growth; detection method Absorption (OD600); MEDIA CAMHB; plate type 384well; NBS; CORNING #3640; time 18 hr
# Candida albicans = conditions: Concentration 32 ug.mL-1; ASSAY_TEST Inhibition of Fungal Growth; detection method Absorption (OD530)
# Cryptococcus neoformans = conditions: Concentration 32 ug.mL-1; ASSAY_TEST Inhibition of Fungal Growth; detection method Resazurin; Absorption (OD600-OD570); plate type 384well; NBS; CORNING #3640
Compound,Inhibition (Klebsiella pneumoniae) [%],Inhibition (Candida albicans) [%],Inhibition (Cryptococcus neoformans) [%]
COc1ccc(C)cc1NC(=O)Cn1nc2ccc(SCc3ccc(Cl)cc3)nn2c1=O,-0.56,31.09,-20.73
Cc1cc(C)cc(Nc2nc(C)cc3nn(CC(=O)NC4CCCCC4)c(=O)n23)c1,13.04,1.39,-8.46
O=C(Cn1nc2c3cc(-c4ccc(F)cc4)nn3ccn2c1=O)N1CCCc2ccccc21,8.12,1.02,-21.22
Cc1ccc(NC(=O)Cn2nc3c(Oc4ccccc4Cl)nccn3c2=O)cc1F,12.22,0.49,-9.07
Cc1ccc(-c2ccc3nn(CC(=O)N4CCN(c5ccccc5)CC4)c(=O)n3n2)cc1C,1.81,0.84,-5.58
CCc1cccc(NC(=O)Cn2nc3c(SC4CCCCC4)nccn3c2=O)c1,3.05,12,-17.3
COc1ccc(NC(=O)Cn2nc3c4cc(-c5ccc(C)c(C)c5)nn4ccn3c2=O)cc1Cl,8.4,6.09,-7.3
COc1ccc(N(Cc2cccc(F)c2)S(=O)(=O)c2ccc3nnc(C)n3c2)cc1,0.18,7.1,-3.46
CC(C)c1nnc2c(SCC(=O)Nc3cccc(Cl)c3)nc3ccccc3n12,10.95,2.12,-14.08
Cc1ccc(-n2ccn3c(=O)n(Cc4ccccc4)nc3c2=O)cc1C,-0.96,0.88,-10.01
CSc1ccc(CNC(=O)Cn2nc3c(Oc4ccccc4)nccn3c2=O)cc1,13.75,0.62,-8.38
COc1ccccc1N1CCN(C(=O)CSc2nnc3c(=O)n(-c4ccc(F)cc4)ccn23)CC1,11.85,1.66,-8.01
CCCc1nnc2c(=O)n(CC(=O)Nc3ccc(C#N)cc3)c3ccccc3n12,0.24,1.16,-7.04
O=C(Cn1nc2ccc(SC3CCCCC3)nn2c1=O)Nc1ccc2c(c1)CCC2,11.52,2.83,-22.07
COc1ccc(Cl)cc1NC(=O)CSc1nnc2c(=O)n(-c3ccccc3)ccn12,11.41,3.46,-20.14
CC1CCCN(c2nccn3c(=O)n(CC(=O)Nc4ccc5c(c4)OCO5)nc23)C1 (configuration not stated),1.66,-0.45,-11.4
COc1cccc(Oc2nccn3c(=O)n(CC(=O)Nc4ccc(OC)c(Cl)c4)nc23)c1,9.28,1.52,-8.33
CCC(C)NC(=O)Cn1nc2n(CCC(=O)NC3CCCCC3)c(=O)c3ccccc3n2c1=O (configuration not stated),-2.01,3.91,-20.86
COc1ccc(-c2cc3c4nn(CC(=O)Nc5ccc(C)c(C)c5)c(=O)n4ccn3n2)cc1,5.79,-0.09,-15.38
Cc1ccccc1CN(c1ccc(C(C)C)cc1)S(=O)(=O)c1cccn2c(C)nnc12,8.89,4.49,-10.58
COc1ccc(-c2cc3c4nn(CC(=O)Nc5ccc(OC)c(Cl)c5)c(=O)n4ccn3n2)cc1,-0.45,32.01,-18.43
CCc1cccc(NC(=O)CSc2nnc3c(=O)n(-c4cccc(OC)c4)ccn23)c1,7.34,13.59,-2.76
COc1ccc(N(Cc2cccc(C)c2)S(=O)(=O)c2ccc3nnc(C)n3c2)cc1,7.11,0.04,-1.35
Cc1ccccc1Oc1nc2ccccc2n2c(=O)n(CC(=O)Nc3ccccc3C(F)(F)F)nc12,7.22,11.93,-23.01
CCOC(=O)c1ccccc1NC(=O)Cn1nc2ccc(Sc3ccc(C)cc3)nn2c1=O,14.69,-1.17,-9.49

Compound,Inhibition (Klebsiella pneumoniae) [%],Inhibition (Candida albicans) [%],Inhibition (Cryptococcus neoformans) [%]
O=C(Cn1nc2c3c4c(sc3ncn2c1=O)CCCC4)Nc1ccc2c(c1)OCO2,4.23,4.71,-14.52
N#CCn1nc2n(CCC(=O)NC3CCCCC3)c(=O)c3ccccc3n2c1=O,0.53,1.95,1.45
COc1cccc(Oc2nccn3c(=O)n(CC(=O)Nc4ccccc4C(F)(F)F)nc23)c1,12.08,1.07,-10.15
O=C(Cn1nc2c3cc(-c4ccc(F)cc4)nn3ccn2c1=O)N1CCN(c2ccccc2F)CC1,8.2,2.96,-19.92
Cc1ccc(NC(=O)Cn2nc3ccc(-c4ccc(Cl)cc4)nn3c2=O)cc1,3.71,1.61,-4.05
Cc1ccc(Nc2cc(C)n3c(=O)n(Cc4cc(=O)n5ccccc5n4)nc3n2)cc1F,9.15,-0.76,-5.54
CC(C)CCn1c(=O)c2ccccc2n2c(=O)n(CC#N)nc12,17.73,2.65,-29.58
COc1ccc(NC(=O)CSc2nnc3c(=O)n(-c4cccc(OC)c4)ccn23)cc1,5.61,2.12,-13.19
CC(C)Cn1c(=O)c2sccc2n2c(=O)n(Cc3cccc(Br)c3)nc12,8.23,-0.42,-24.19
COc1ccc(NC(=O)Cn2nc3ccc(SCc4ccc(Cl)cc4)nn3c2=O)cc1OC,-4.29,32.62,-6.53
CCc1ccc(N(Cc2ccccc2F)S(=O)(=O)c2cccn3c(C)nnc23)cc1,6.64,0.88,-9.4
O=c1n(Cc2cccc(C(F)(F)F)c2)nc2c(S(=O)(=O)N3CCCCCC3)cccn12,7.16,2.16,-9.24
Cc1ccc(NC(=O)Cn2nc3c(N4CCCC4)nccn3c2=O)cc1Cl,13.96,0.98,-21.34
Cc1ccc(-c2ccc3nn(CC(=O)Nc4ccc(Cl)c(C(F)(F)F)c4)c(=O)n3n2)cc1C,0.66,5.4,-13.03
COc1ccc(NC(=O)Cn2nc3ccc(SC(C)C)nn3c2=O)cc1OC,9.91,1.32,-1.1
O=C(Cn1nc2c(SC3CCCCC3)nccn2c1=O)Nc1ccc(Cl)cc1F,10.76,1.51,-29.46
CCCc1nnc2c(=O)n(CC(=O)Nc3ccc(Br)cc3)c3ccccc3n12,14.09,0.11,-25.88
CC(C)Cn1c(=O)c2sccc2n2c(=O)n(CC(=O)N3CCC(Cc4ccccc4)CC3)nc12,-9.43,0.45,-94.76
Cc1ccc(Sc2ccc3nn(CC(=O)Nc4ccc(Br)c(C)c4)c(=O)n3n2)cc1,2.67,11.69,-8.57
Cc1nnc2c(SCC(=O)Nc3ccc4c(c3)OCCO4)nc3ccccc3n12,9.06,1.7,-7.59
CCOc1ccc(-n2ccn3c(SCC(=O)c4ccccc4)nnc3c2=O)cc1,1.87,12.91,-3.51
COc1cccc(Oc2nccn3c(=O)n(CC(=O)Nc4cc(F)ccc4F)nc23)c1,3.2,5.06,-8.45
O=c1c2nn(Cc3ccc(F)cc3)c(=O)n2ccn1-c1ccccc1,9.86,2.87,-6.47
N#Cc1cccc(NC(=O)Cn2nc3c(Oc4ccccc4)nccn3c2=O)c1,7.41,1.17,-6.48
